Assay results as given in PubChem BioAssay AID588852 (The Scripps Research Institute Molecular Screening Center, 2011).
About 4,600 (1.3%) of roughly 360,000 compounds were called active. Only a selection was taken, and actives are over-represented in it overall. Unmarked numbers belong to inactive results.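 The calls were made as follows: active = percent inhibition above its own plate's cutoff, namely the mean of that plate's compound wells plus 3 SD; inactive = the rest.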

target: Muscarinic acetylcholine receptor M1 (Homo sapiens) (UniProt P11229); assay: CHRM1 blockers of acetylcholine calcium response – CHO-K1 cells, Fluo-8 calcium fluorescence, 1536-well, primary screen (AID 588852); settings: CHO-K1 hM1, Fluo-8 calcium fluorescence, ACh EC80 antagonist; at 3 µM; hits give high values;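 also: peak over basal fluorescence ratio during 140 s after agonist addition; 0% = ACh EC80 plus DMSO and 100% = DMSO alone without agonist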
Sequence (P11229 whole entry, looked up): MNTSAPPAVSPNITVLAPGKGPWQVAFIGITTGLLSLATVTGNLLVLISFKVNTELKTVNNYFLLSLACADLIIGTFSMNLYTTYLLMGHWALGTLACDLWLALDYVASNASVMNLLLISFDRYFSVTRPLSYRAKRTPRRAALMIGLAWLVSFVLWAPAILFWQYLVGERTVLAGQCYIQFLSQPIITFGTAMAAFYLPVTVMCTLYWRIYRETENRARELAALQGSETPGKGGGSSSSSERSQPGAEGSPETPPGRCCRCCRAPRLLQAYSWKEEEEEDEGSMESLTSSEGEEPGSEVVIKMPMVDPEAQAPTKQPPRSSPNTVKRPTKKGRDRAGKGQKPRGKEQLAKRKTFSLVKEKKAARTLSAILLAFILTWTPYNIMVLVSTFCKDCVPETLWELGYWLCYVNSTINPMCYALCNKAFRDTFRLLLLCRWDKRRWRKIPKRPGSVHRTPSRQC

Row | SMILES | inhibition
1 | Cn1c(=O)n(C)c2cc(NS(=O)(=O)c3ccc(F)cc3)ccc21 | 4.92%
2 | Cc1cccc(CSc2nnc(C)c(=O)n2N)c1 | -6.73%
3 | O=S(=O)(c1cccs1)N1CCN(CCOc2ccccc2)CC1 | -13.2%
4 | CCc1ccc(C(=O)OCC(=O)NCC(F)(F)F)cc1 | -11.6%
5 | CCC(C)(C)c1ccc(Oc2ccc(NC(=O)COC(=O)C3=COCCO3)cc2)cc1 | 24.8% (active)
6 | COc1cccc(-n2cc3c(c2-c2ccccc2)c(=O)n(C)c(=O)n3C)c1 | 36.7% (active)
7 | Cc1ccc(NC(=O)CN(C)C(=O)c2cccc(S(=O)(=O)N3CCCC3)c2)cc1 | -6.53%
8 | COc1ccc(C2c3c(C)nn(-c4ccccc4)c3NC(=O)N2c2ccccc2)cc1 (stereo not given) | -12.4%
9 | Cc1ccccc1NC(=O)CSC1=NCCN1 | -2.31%
10 | COc1cccc(NC(=O)C2c3cc(OC)c(OC)cc3C(=O)N(C)C2c2cccnc2)c1 (stereo not given) | -10.6%
11 | Cc1c(C(=O)OC(C)C)sc(NC(=O)c2cccnc2)c1C#N | -3.46%
12 | Nc1ncnc2c1ncn2[C@@H]1O[C@H](C(=O)N2CCCN(Cc3ccccc3F)CC2)[C@@H](O)[C@H]1O | -21.5%
13 | COc1ccccc1-c1cc2nc(NCc3cccc(Cl)c3)ccn2n1 | -15.4%
14 | COCCn1c(=S)[nH]c2cc(C(=O)NCCc3ccc(OC)c(OC)c3)ccc2c1=O | -6.48%
15 | COC(=O)c1ccc(COC(=O)c2cnc(Cl)c(Cl)c2)cc1 | -11.6%
16 | O=C(NCc1ccco1)/C(=C\c1cccc([N+](=O)[O-])c1)NC(=O)c1ccco1 | -2.79%
17 | CCN1CCC(O)(/C=C/c2ccc(C)cc2)C(C(=O)/C=C/c2ccc(C)cc2)C1 (stereo not given) | 5.04%
18 | C=Cn1cc[n+](CC(=O)c2ccc(OC)c(OC)c2)c1 | 8.24%
19 | COc1cc(C(=O)NCc2cc3cc(Cl)ccc3n2C)cc(OC)c1OC | -19.2%
20 | CCc1ccc(CN(C)C(C)C(=O)Nc2ccc(S(=O)(=O)N3CCCC3)cc2)cc1 (stereo not given) | 88.9% (active)
21 | Cc1ccc(Sc2ccc(NC(=O)c3ccc(F)cc3)cc2C#N)cc1 | 9.62%
22 | O=C(NCc1ccc2c(c1)OCO2)c1cc2c(s1)CS(=O)(=O)C2 | 4.31%

Row | SMILES | inhibition
23 | O=C(OCc1nnc(-c2ccccc2)o1)c1cc(=O)[nH]c2ccccc12 | -2.41%
24 | COc1ccccc1NC(=S)N1CCN(c2ccc(F)cc2)CC1 | -20.2%
25 | O=C(Cc1ccc(Cl)cc1)NC(=S)Nc1ccccc1O | 64.7% (active)
26 | CC(C)Oc1cc(F)ccc1-c1cc(C(=O)Nc2ccc(F)cc2)[nH]n1 | 5.41%
27 | CC12C(=O)N(n3cnnc3)C(=O)C1C1C=CC2C1 (stereo not given) | 2.29%
28 | CC(C)CC(=O)Nc1ccc(Cc2ccncc2)cc1 | -16.9%
29 | Cc1nc(COc2cc3oc(=O)cc(C)c3cc2Cl)cs1 | -7.17%
30 | O=C(c1ccc(N2CCOCC2)c([N+](=O)[O-])c1)N1CCN(c2ccccc2F)CC1 | -20.3%
31 | O=C(O)C1C2C=CC(O2)C1C(=O)NCCc1cccc(Cl)c1 (stereo not given) | -2.69%
32 | CN(CC#CCC(c1ccccc1)c1ccccc1)C(C)(C)C | 94.5% (active)
33 | Cc1cccc(OCC(=O)OCC(=O)Nc2ccc(Cl)cn2)c1 | -3.17%
34 | CC(C)Oc1cc(F)ccc1-c1cc(C(=O)Nc2cccc(Cl)c2)[nH]n1 | 24.4%
35 | Cc1ccccc1C(OCCN(C)C)C1CCCCC1 (stereo not given) | 99.8% (active)
36 | CCNC(=S)NNC(=O)C1CCN(Cc2ccccc2)CC1 | -7.27%
37 | CSc1ccccc1C(=O)Nc1cccc(C(C)=O)c1 | 0.3%
38 | Cc1ccc(S(=O)(=O)N2CCOCC2)cc1C(=O)OC1CCCCC1=O (stereo not given) | 0.72%
39 | Cc1ccc2c(Cl)c(C(=O)NCCCn3ccnc3)sc2c1 | -10.2%
40 | Nc1nnc(SCC(=O)Nc2ccc3nc(SCC(=O)Nc4ccccc4)sc3c2)s1 | 30.3% (active)
41 | Cc1cccc(CN2CCC(n3nccc3NC(=O)c3ccccc3C)CC2)n1 | -7.86%
42 | CCOC(=O)Nc1ccc2c(c1)N(C(=O)CCN1CCN(CCO)CC1)c1ccccc1CC2 | 16.4%
43 | CCc1nc2c(OCc3ccccc3)cccn2c1N(C)C(=O)c1ccco1 | -4.6%
44 | COc1ccc(C(O)(C2CCCCC2)C(CN2CCCC2)c2ccccc2)cc1 (stereo not given) | 10.3%

Row | SMILES | inhibition
45 | CCOC(=O)[C@H]1[C@H]2COc3cc(OC)ccc3[C@@H]2N2C(=O)CN(Cc3ccc(Cl)cc3)C(=O)[C@@]12C | -8.3%
46 | CCN(CC(=O)NC(C)C)C(=O)c1cc(S(=O)(=O)N2CCCCC2)ccc1N1CCCCC1 | -0.72%
47 | CCOc1ccc(Nc2nc(Cc3nnc(SCC(=O)c4ccc(C)cc4)o3)cs2)cc1 | 13% (active)
48 | Cc1ccc(CN2CCN(Cc3ccc(OCCO)cc3)CC2CCO)o1 (stereo not given) | -10.3%
49 | CCN(CC(=O)Nc1ccc(S(=O)(=O)N2CCCC2)cc1)CC(=O)Nc1cccc(OC)c1 | -10.7%
50 | COc1ccccc1-n1c(SCC(=O)Nc2cccc(C(=O)O)c2)nnc1-c1ccccc1O | -23.3%
51 | O=C(Nc1ccncc1)c1cc2ccccc2o1 | 11.1% (active)
52 | CN(CC(=O)NCCc1ccccc1)S(=O)(=O)c1cnc[nH]1 | -5.57%
53 | COc1ccc(CN(C)C(=O)Cc2c[nH]c3ccccc23)c(OC)c1OC | -18.1%
54 | FC(F)(F)c1cccc(NC(=S)Nc2cccc(Cl)c2)c1 | 27.5% (active)
55 | O=C(O)CC/C(=N\NC(=O)c1ccc(F)cc1)c1ccc(Br)cc1 | -10.2%
56 | CC(C)Cc1ccc(-c2cc3nc(NCc4cccc(Cl)c4)ccn3n2)cc1 | -8.68%
57 | COc1ccc(C(C)(O)c2nc(-c3ccc(C)c(C)c3)cs2)cc1 (stereo not given) | 6.49%
58 | CCc1cc2c(N3CCN(c4nnc(CC)s4)CC3)ncnc2s1 | 6.82%
59 | CC(C)C[C@H]1CNC(=S)N1C[C@H]1CCCN1C[C@H](Cc1ccc(O)cc1)N1C[C@H](Cc2ccc(O)cc2)N(CC2CCCCC2)C1=S | 1.57%
60 | C=C(C)C1CC=C(C)/C(=N/NC(=O)CCCNc2cccc(C)c2)C1 (stereo not given) | 10%
61 | Cc1cccc(NS(=O)(=O)c2ccc(C)c(C(=O)NCC(c3ccccc3)N(C)C)c2)c1 (stereo not given) | -6.04%
62 | CSCCC(NC(=O)c1ccccc1)C(=O)N1CCCCCCC1 (stereo not given) | -10.3%
63 | CC(=O)NS(=O)(=O)c1ccc2c(c1)Cc1cc(S(=O)(=O)NC(C)=O)ccc1-2 | -13.4%
64 | COc1cccc(-c2cnc3c(NC(C)=O)cc(-c4cc(F)ccc4OC)cn23)c1 | 13.1%
65 | O=C(NC1CCCCC1)C1CCC(CNS(=O)(=O)c2ccccc2)CC1 (stereo not given) | 2.63%
66 | COc1cccc(NC(=O)CN(C)C(=O)c2cc(Cl)nc3ccccc23)c1 | -8.88%

Row | SMILES | inhibition
67 | O=C(CNC(=O)c1ccccc1Br)NCCSc1ccc(Br)cc1 | -10.6%
68 | CC1=C2C(=O)OC(c3ccoc3)C2(C)CCC1 (stereo not given) | -3.46%
69 | NC(=O)CC[C@@H]1NC(=O)[C@@H]2CCCN2C(=O)c2cc([N+](=O)[O-])cc(F)c2NCCC[C@@H](C(N)=O)NC1=O | -13.1%
70 | CC(C)C(=O)Nc1nnc(SCC(=O)N2C(C)CCCC2C)s1 (stereo not given) | -9.39%
71 | CCN1CN(Cc2ccccc2)CNC1=S | 0.26%
72 | NC(Cc1ccc(F)cc1)c1csc(Nc2nncc3ccccc23)n1 (stereo not given) | -3.42%
73 | Cn1cncc1COC(=O)c1ccc(Cl)cc1 | 88.4% (active)
74 | COc1ccc(OCCNS(=O)(=O)Cc2ccccc2)cc1 | -0.06%
75 | N=c1c2c3c(sc2ncn1CCCN1CCOCC1)CCCCC3 | 1.24%
76 | O=C(COC(=O)/C=C/c1ccc(Br)o1)Nc1cccc(S(=O)(=O)N2CCOCC2)c1 | -15.6%
77 | COc1ccccc1Oc1ccc(S(=O)(=O)Nc2cccnc2)cc1 | 35.1% (active)
78 | CCC1Sc2ccc(S(=O)(=O)CCC(=O)NCc3cccs3)cc2NC1=O (stereo not given) | -5.05%
79 | CC(=O)N1c2ccc(S(=O)(=O)N3CCC(C(=O)N4CCN(c5ccccc5)CC4)CC3)cc2CC1C (stereo not given) | 10.8%
80 | CC(C)(C)CC(=O)Nc1nc(C(N)Cc2ccc(C(F)(F)F)cc2)cs1 (stereo not given) | -6.85%
81 | Cc1ccc(-c2ccnc3nc(Sc4ncc(C(F)(F)F)cc4Cl)nn23)cc1 | -1.4%
82 | O=C(CN1C(=O)/C(=C\c2ccc(C(F)(F)F)cc2)Sc2ccccc21)NCc1ccco1 | 13.9%
83 | CCSC1=NCCN1S(=O)(=O)c1ccc(F)cc1 | 7.85%
84 | CCN1CCC2(CC1)N=C(c1ccc(F)cc1)C(=S)N2C(=O)c1ccc(C)cc1 | 90.6% (active)
85 | CN(Cc1cccnc1)C(=O)c1cc(COc2ccc3ncccc3c2)on1 | 50% (active)
